# The whole screen tested about 5,500 compounds, of which about 2,000 (36%) were called active. Not shown: some 18% with an inconclusive outcome. Some of the results follow. A number with no mark means an inactive call. Cut-off read from the data, not from the text of the source: active = normalized growth mostly below about 0.91 (no sharp cut-off); inconclusive = no clear call, values can overlap the other calls; inactive = mostly above about 0.92.
# Test: chemical genetic growth profiling, strain panel (AID 1159580);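 note: tested at 20 µM; growth read once vehicle control cultures reached saturation at 30 °C; 1 = growth at the plate median or of vehicle wells; lower values mean less growth of the strain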
# Settings: S. cerevisiae deletion strains, growth OD
# [1] = locus YDL101C, strain DUN1, active compounds read low
# [2] = locus YHR030C, strain SLT2, active compounds read low
smiles,measurement,setting,value
CC(C)(C)C1=CC(=O)C=C(C(C)(C)C)C1=O,normalized growth,"locus YAL013W, strain DEP1, active compounds read low",1.03
same,normalized growth,"locus YBR229C, strain ROT2, active compounds read low",1.04
same,normalized growth,[1],0.997
same,normalized growth,"locus YDL134C, strain PPH21, active compounds read low",1.01
same,normalized growth,"locus YDR150W, strain NUM1, active compounds read low",0.979
same,normalized growth,"locus YEL061C, strain CIN8, active compounds read low",1
same,normalized growth,"locus YGR078C, strain PAC10, active compounds read low",1.01
same,normalized growth,[2],0.996
same,normalized growth,"locus YHR087W, strain rtc3, active compounds read low",1
same,normalized growth,"locus YJR043C, strain POL32, active compounds read low",1.02
same,normalized growth,"locus YJR075W, strain HOC1, active compounds read low",1.01
same,normalized growth,"locus YLR039C, strain RIC1, active compounds read low",1.03
same,normalized growth,"locus YLR058C, strain SHM2 (second series), active compounds read low",1.02
same,normalized growth,"locus YLR085C, strain ARP6, active compounds read low",1.05
same,normalized growth,"locus YLR262C, strain YPT6, active compounds read low",1
same,normalized growth,"locus YML094W, strain GIM5, active compounds read low",1.01
same,normalized growth,"locus YMR219W, strain ESC1, active compounds read low",1.01
same,normalized growth,"locus YMR263W, strain SAP30, active compounds read low",1.02
same,normalized growth,"locus YMR307W, strain GAS1, active compounds read low",1.02
same,normalized growth,"locus YNL153C, strain GIM3, active compounds read low",1.03
same,normalized growth,"locus YNL298W, strain CLA4 (second series), active compounds read low",1.03
same,normalized growth,"locus YNL322C, strain KRE1, active compounds read low",1
same,normalized growth,"locus YNR030W, strain Alg12, active compounds read low",1.03
same,normalized growth,"locus YOL006C, strain TOP1, active compounds read low",1.05
same,normalized growth,"locus YPL055C, strain LGE1, active compounds read low",1.02
same,normalized growth,"locus YPL241C, strain CIN2, active compounds read low",0.999
same,normalized growth,"locus YPR135W, strain CTF4, active compounds read low",1.07
CN1/C(=C/C=C/c2ccc3ccccc3[n+]2C)C=Cc2ccccc21,normalized growth,"locus YAR019C, strain CDC15, active compounds read low",0.675 (active)
same,normalized growth,"locus YBL105C, strain PKC1, active compounds read low",0.837 (active)
same,normalized growth,"locus YBR135W, strain CKS1, active compounds read low",0.901
same,normalized growth,"locus YBR136W, strain MEC1, active compounds read low",0.893 (active)
same,normalized growth,"locus YBR160W, strain CDC28, active compounds read low",0.919
same,normalized growth,"locus YDL017W, strain CDC7, active compounds read low",0.903 (active)
same,normalized growth,"locus YDL028C, strain MPS1, active compounds read low",0.928
same,normalized growth,[1],0.362 (active)
same,normalized growth,"locus YDL108W, strain KIN28, active compounds read low",0.912
same,normalized growth,"locus YDL132W, strain cdc53, active compounds read low",0.653 (active)
same,normalized growth,"locus YDL214C, strain PRR2, active compounds read low",0.185 (active)
same,normalized growth,"locus YDR052C, strain DBF4, active compounds read low",0.889 (active)
same,normalized growth,"locus YDR054C, strain cdc34, active compounds read low",0.581 (active)
same,normalized growth,"locus YDR226W, strain ADK1, active compounds read low",0.961
same,normalized growth,"locus YDR477W, strain SNF1, active compounds read low",0.226 (active)
same,normalized growth,"locus YER123W, strain YCK3, active compounds read low",0.204 (active)
same,normalized growth,"locus YER133W, strain GLC7, active compounds read low",0.18 (active)
same,normalized growth,"locus YFL009W, strain cdc4, active compounds read low",0.684 (active)
same,normalized growth,"locus YFL029C, strain CAK1, active compounds read low",0.603 (active)
same,normalized growth,"locus YFR003C, strain YPI1, active compounds read low",0.883 (active)
same,normalized growth,"locus YFR019W, strain FAB1, active compounds read low",0.217 (active)
same,normalized growth,"locus YFR028C, strain CDC14, active compounds read low",0.885 (active)
same,normalized growth,"locus YGR040W, strain KSS1, active compounds read low",0.215 (active)
same,normalized growth,"locus YGR052W, strain FMP48, active compounds read low",0.212 (active)
same,normalized growth,"locus YGR092W, strain DBF2, active compounds read low",0.148 (active)
same,normalized growth,[2],0.177 (active)
same,normalized growth,"locus YHR079C, strain IRE1, active compounds read low",0.182 (active)
same,normalized growth,"locus YHR082C, strain KSP1, active compounds read low",0.224 (active)
same,normalized growth,"locus YHR205W, strain SCH9, active compounds read low",0.132 (active)
same,normalized growth,"locus YIL147C, strain SLN1, active compounds read low",0.905
same,normalized growth,"locus YJL095W, strain BCK1, active compounds read low",0.208 (active)
same,normalized growth,"locus YJL157C, strain FAR1, active compounds read low",0.174 (active)
same,normalized growth,"locus YJR016C, strain ILV3, active compounds read low",0.828 (active)
same,normalized growth,"locus YJR066W, strain TOR1 (second series), active compounds read low",0.196 (active)
same,normalized growth,"locus YJR066W, strain TOR1, active compounds read low",0.197 (active)
same,normalized growth,"locus YKL048C, strain ELM1, active compounds read low",0.291 (active)
same,normalized growth,"locus YKL067W, strain YNK1, active compounds read low",0.162 (active)
same,normalized growth,"locus YKL101W, strain HSL1, active compounds read low",0.199 (active)
same,normalized growth,"locus YKL193C, strain SDS22, active compounds read low",0.655 (active)
same,normalized growth,"locus YKL203C, strain TOR2, active compounds read low",0.209 (active)
same,normalized growth,"locus YLR113W, strain HOG1, active compounds read low",0.29 (active)
same,normalized growth,"locus YLR133W, strain CKI1, active compounds read low",0.341 (active)
same,normalized growth,"locus YLR403W, strain SFP1, active compounds read low",0.0454 (active)
same,normalized growth,"locus YML070W, strain DAK1, active compounds read low",0.209 (active)
same,normalized growth,"locus YMR001C, strain CDC5, active compounds read low",0.816 (active)
same,normalized growth,"locus YMR205C, strain PFK2 (second series), active compounds read low",0.325 (active)
same,normalized growth,"locus YNL006W, strain LST8, active compounds read low",0.793 (active)
same,normalized growth,"locus YNL020C, strain ARK1, active compounds read low",0.243 (active)
same,normalized growth,"locus YNL161W, strain CBK1, active compounds read low",0.658 (active)
same,normalized growth,"locus YNL183C, strain NPR1, active compounds read low",0.197 (active)
same,normalized growth,"locus YNL207W, strain RIO2, active compounds read low",0.528 (active)
same,normalized growth,"locus YNL222W, strain SSU72, active compounds read low",0.708 (active)
same,normalized growth,"locus YNL307C, strain MCK1 (second series), active compounds read low",0.189 (active)
same,normalized growth,"locus YOL136C, strain PFK27, active compounds read low",0.188 (active)
same,normalized growth,"locus YOR061W, strain CKA2, active compounds read low",0.181 (active)
same,normalized growth,"locus YOR119C, strain RIO1, active compounds read low",0.221 (active)
same,normalized growth,"locus YOR231W, strain MKK1, active compounds read low",0.198 (active)
same,normalized growth,"locus YOR329C, strain SCD5, active compounds read low",0.702 (active)
same,normalized growth,"locus YPL031C, strain PHO85, active compounds read low",0.198 (active)
same,normalized growth,"locus YPL153C, strain RAD53, active compounds read low",0.178 (active)
same,normalized growth,"locus YPL204W, strain HRR25, active compounds read low",0.177 (active)
same,normalized growth,"locus YPL209C, strain IPL1, active compounds read low",0.748 (active)
same,normalized growth,"locus YPL256C, strain CLN2, active compounds read low",0.25 (active)
same,normalized growth,"locus YPR025C, strain CCL1, active compounds read low",0.821 (active)
same,normalized growth,"locus YPR106W, strain ISR1, active compounds read low",0.929
same,normalized growth,"locus YPR111W, strain DBF20, active compounds read low",0.902
same,normalized growth,"strain NNK1, active compounds read low",0.536 (active)
same,normalized growth,"strain TSCII, active compounds read low",0.604 (active)
